FLuc inh: inhibitors of firefly luciferase. Potency, µM (series often up to 57.1 µM), for inactives: at the highest dose activity change, negative = inhibition, most hits filed as inhibitors. 72,000 tested, 2.2% active. P08659. purified firefly luciferase, luminescence, 8 min; further: on the % scale 0 is the no-effect control and ±100 the full control effect; nearly all actives have a fitted effect of over 40% in size
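Substrate buffer containing 10 uM ATP (pH 7.2 imidazole, Mg2+, KCl, detergent, BSA) is dispensed, compound pinned in, then luciferase/luciferin detector mix added. After 8 min at ambient temperature, light output is measured.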
Bst PK mod: pyruvate kinase (B. stearothermophilus) modulation; Potency, µM; purified pyruvate kinase, luminescence ATP production; ribose 5-phosphate activator present at AC10; 51,000 tested, 1.2% active; in the data active means potency below about 11 µM; inconclusive means mostly about 12 µM to 25 µM;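 the screen sought inhibitors and activators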;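 further: scaled between full activation by ribose 5 phosphate and full inhibition by luteolin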
Casp7 inh: caspase-7 (human) inhibition, allosteric or competitive; P55210; recombinant caspase-7, Ac-DEVD-AFC fluorescence rate; Potency, µM (doses to about 57.5 µM), for the others: at the highest dose activity change, negative = inhibition, hits mostly inhibitors; 75,000 tested, 0.02% active; AID 889; active means well fitted inhibition curve with a large enough effect in the main read-out, with a control signal flat, not every such curve was filed as active; inconclusive means small, poorly fitted or top-dose-only effect, or a change in a side signal; further: % of control where 0% means no effect
Caspase-1 inhib: caspase-1 (human) inhibition, allosteric or competitive; 75,000 tested, 0.03% active; Potency, µM (doses to about 57.5 µM), without a hit: at the highest dose activity change, negative = inhibition, hits mostly inhibitors; Caspase-1 enzyme, Ac-WEHD-AFC fluorogenic rate; P29466;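 further: plate controls were vehicle for no effect and no substrate for full effect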
Tau fil binding: binds recombinant human tau filaments | P10636 | recombinant tau filaments, thioflavin S fluorescence, 15 h; filaments grown with octadecylsulfate alongside compound | Potency, µM (titrated, usually from 57.1 µM), for inactives: at the highest dose activity change, negative = inhibition | 71,000 tested, 2% active;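 further: on the % scale 0 is the no-effect control and ±100 the full control effect; actives lower thioflavin S fluorescence by blocking filaments or displacing dye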
Target sequence (P10636 whole entry, looked up): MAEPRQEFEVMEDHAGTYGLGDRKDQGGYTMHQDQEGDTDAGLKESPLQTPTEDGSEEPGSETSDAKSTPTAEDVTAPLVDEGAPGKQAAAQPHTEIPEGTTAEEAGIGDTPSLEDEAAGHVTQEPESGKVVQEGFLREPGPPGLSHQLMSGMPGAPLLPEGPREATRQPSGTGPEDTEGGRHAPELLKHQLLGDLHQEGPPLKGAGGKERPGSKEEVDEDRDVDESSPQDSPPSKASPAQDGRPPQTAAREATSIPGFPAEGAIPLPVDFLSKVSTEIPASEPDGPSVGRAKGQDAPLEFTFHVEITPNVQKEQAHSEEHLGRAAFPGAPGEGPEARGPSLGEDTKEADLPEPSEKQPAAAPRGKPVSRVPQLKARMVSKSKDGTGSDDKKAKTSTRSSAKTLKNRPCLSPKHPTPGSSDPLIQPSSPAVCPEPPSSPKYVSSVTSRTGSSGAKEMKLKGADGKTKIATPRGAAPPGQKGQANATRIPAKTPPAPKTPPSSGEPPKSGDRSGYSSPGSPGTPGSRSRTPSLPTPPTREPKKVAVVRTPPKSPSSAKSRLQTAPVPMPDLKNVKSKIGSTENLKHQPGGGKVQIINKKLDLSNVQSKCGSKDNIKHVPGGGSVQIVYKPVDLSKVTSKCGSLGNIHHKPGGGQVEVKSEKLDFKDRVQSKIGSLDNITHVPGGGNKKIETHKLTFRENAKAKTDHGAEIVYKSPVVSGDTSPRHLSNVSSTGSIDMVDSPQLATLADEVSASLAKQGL
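Tau 2 uM in ThS buffer dispensed; compound added; 60 uM ODS added (finals 1 uM tau, 30 uM ODS); 15 h 37 C; fluor ex450/em510.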
Starred values were filed as active, the others as inactive; i = inactive; ? = inconclusive; / = no result given; [ ] = another dose, or the depositor's remark. In the library only some 4% were active in any assay of this set; here they are far more common. Unless noted, the call rests on the fitted dose curve; in most records, active means well fitted curve in the direction sought with a large enough effect; inconclusive means small, poorly fitted or top-dose-only effect, or another doubt; inactive means no such curve, though single readings can be large; an effect the other way counts as inactive or inconclusive. Potency means the concentration at half of the fitted maximal effect.

SMILES	FLuc inh	Bst PK mod	Casp7 inh	Caspase-1 inhib	Tau fil binding
CCCCn1c(-c2ccccc2)nnc1-c1ccccc1	0.4%	>57	-4.9%	-1.7%	2.8%
COc1cc(C)cc2c(-c3c(O)cc(O)c4c3C[C@H](C)N[C@@H]4C)cc(-c3cc(-c4c(O)cc(O)c5c4C[C@H](C)N[C@@H]5C)c4cc(C)cc(OC)c4c3O)c(O)c12	1.1%[11.4 µM]	/	-2.8%[11.5 µM]	-0.2%[11.5 µM]	3.98µM*
NC(CSCSCC(N)C(=O)O)C(=O)O (centres undefined)	/	/	1.1%	-1.2%	/
Nc1ncnc2c1ncn2[C@@H]1O[C@@H](C(=O)NC2CC2)[C@H](O)[C@@H]1O	3.1%	/	2.5%	1.1%	12.7%
COc1cc(-c2nnc3sc(-c4ccccn4)nn23)cc(OC)c1OC	2.7%	/	1.3%	0.2%	-9.0%
CCOC(=O)c1cc2c(=O)n3ccccc3nc2n(Cc2ccc(Cl)cc2)c1=N	0.7%	>57	?	/	0.501µM*
Cc1ccc(-c2cc3nc(C)cc(NCc4ccco4)n3n2)cc1	7.94µM*	6.48*	-27.5%	/	37.0%
C=CCSc1nnc2nc3c(nn12)c1cc(C)ccc1n3CC=C	2.4%	/	-1.6%	-2.5%	6.31µM*
COc1ccc(C(=O)Nc2ccccc2C(N)=O)cc1	12.6µM*	i	0.3%	-0.9%	-1.3%
c1ccc(N2CCN(c3nc4cc5c(cc4s3)OCCO5)CC2)cc1	-20.2%	>57	-1.1%	-1.5%	-20.9%
O=C(OCc1csc(-c2ccccc2)n1)c1cccs1	12.6µM*	?	-2.5%	-3.3%	-2.2%
CCCCCCCC/C=C\CCCCCCCC(=O)N[C@@H](CO)Cc1ccc(O)cc1	-4.4%	/	-9.2%	-2.5%	12.0%
CC/C=C\C[C@H]1C(=O)CC[C@@H]1CC(=O)O	0.6%[11.4 µM]	/	0.1%	-0.2%	-29.5%
O=C(c1ccco1)N1CCN(C(=O)c2cc(-c3ccncc3)nc3ccc(Br)cc23)CC1	2.0%	7.64*	-0.5%	-1.0%	-19.2%
COCCNC(=O)c1cc2c(=O)n3cccc(C)c3nc2n(Cc2ccncc2)c1=N	0.7%	>57	-2.4%	-2.8%	-6.0%
CCCCC(c1nnnn1CCOC)N1CCN(c2cccc(OC)c2)CC1 (centres undefined)	-1.8%	>57	-4.7%	1.5%	12.6µM*
CO[C@H]1COC(=O)C/C=C\[C@H](C)[C@@H](OC)COC(=O)[C@H](C)COC(=O)C/C=C\[C@@H]1C	-0.8%[11.4 µM]	/	0.9%[11.5 µM]	-1.1%[11.5 µM]	/
Cc1nn(-c2nc3ccccc3s2)c(N)c1-c1ccc(Cl)cc1	-17.0%	7.81*	-0.6%	-0.8%	52.9%
CC(C)c1ccc(OCc2nc(-c3ccccn3)no2)c(Br)c1	15.8µM*	/	-3.1%	-4.6%	41.6%
Cc1ccccc1-c1nc2cc(N)ccc2o1	12.6µM*	?	-1.3%	-3.2%	-11.9%
CCc1ccc(C2CC(c3ccccc3Cl)Nc3nc(N)nn32)cc1 (centres undefined)	1.2%	/	-4.4%	-0.5%	20µM*
O=C(O)c1cc(-c2ccc3c(c2)OCO3)nc2ccccc12	-27.4%	>11.4	-0.1%	0.1%	4.5%
COc1cc(C2CC(=O)N3CN(c4ccccc4C)CSC3=C2C#N)cc(OC)c1OC (centres undefined)	-16.9%	>57	-17.1%	-11.0%	-3.4%
CCO[C@H]1O[C@@H]([C@H](COCc2ccccc2)OCc2ccccc2)[C@@H](OCc2ccccc2)[C@H]1O	0.3%[25.5 µM]	/	-2.3%[25.7 µM]	-3.9%[25.7 µM]	-16.2%[25.6 µM]
O=C1C=C(Nc2nc(C(=O)O)cc(=O)[nH]2)c2ccccc2C1=O	3.9%[11.4 µM]	/	2.4%[11.5 µM]	-8.1%[11.5 µM]	14.7%[11.4 µM]
SMILES	FLuc inh	Bst PK mod	Casp7 inh	Caspase-1 inhib	Tau fil binding
c1csc(-c2nc3nc4ccccc4nc3n2Cc2ccc3c(c2)OCO3)c1	-8.8%	/	?	/	3.16µM*
Fc1ccccc1-c1nc(-c2ccccc2)no1	6.31µM*	5.75*	-0.2%	-2.6%	-4.1%
c1c2c(cc3sc(N4CCOCC4)nc13)OCCO2	1.58µM*	4.45*	0.5%	0.2%	-14.5%
Cc1ccc(S(=O)(=O)OCC2CN3C(CCC(C)C3c3ccc(Br)cc3)C(=O)O2)cc1 (centres undefined)	/	/	0.0%[11.5 µM]	-3.2%[11.5 µM]	/
CCOC(=O)c1cc(-c2ccco2)nc2c1c(C)nn2-c1ccccc1	0.0%	>57	-13.5%	-8.9%	10µM*
O=C(CN1CCCC1)NCC12CC3CC(CC(C3)C1)C2	-0.1%	>57	-1.1%	1.8%	31.6µM*
COc1cccc(-c2nn(-c3ccccc3)cc2C(=O)NCC(=O)O)c1	20µM*	/	-0.5%	0.0%	1.0%
O=c1c(-c2ccccc2)nc2cnc(Oc3cccc(Cl)c3)nc2n1C[C@H]1CCCO1	0.7%[11.4 µM]	/	-23.1%	-12.4%	-21.0%
Cc1noc(C)c1-c1nc(NCCN2CCOCC2)c2ccccc2n1	-3.1%[2.29 µM]	/	-2.1%	-4.0%	6.9%
COC(=O)/C=c1/sc2nc3ccccc3n2c1=O	-4.9%	/	1.2%	2.5%	5.4%
c1coc(CN=C2NC(=NCc3ccco3)c3ccccc32)c1	1.5%	>57	3.8%	-6.7%	10µM*

From PubChem
